{
  "source": "PubChem BioAssay (EPA / NIEHS)",
  "note": "Calls of active or inactive are those of the source. How the source made its calls: active means hit-call score of the fitted dose curve at least 0.9, where 1 is the maximum; inactive means score below 0.9.",
  "data": [
    {"assay": "CCTE_Harrill_HTTr_Viability_MCF7: CCTE's 6-hour Cell Viability Assessment for the High-Throughput Transcriptomics (HTTr) Platform, in MCF-7 cells cultured in DMEM + 10% fetal bovine serum, Harrill Lab (AID 2284010)", "in_short": "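MCF-7 cells in DMEM + 10% FBS, 384-well, exposed 6 h to an eight-point dilution series. Membrane integrity scored by high-content imaging of propidium iodide exclusion; bidirectional fit versus DMSO.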", "values": [
      {"molecule": "CSC(C)(C)C=NO", "outcome": "inactive"},
      {"molecule": "CC(C)(C)OOC(C)(C)C", "outcome": "inactive"},
      {"molecule": "O=P1(N(CCCl)CCCl)NCCCO1", "note": "(configuration not stated)", "outcome": "inactive"},
      {"molecule": "c1nc[nH]n1", "outcome": "inactive"},
      {"molecule": "c1ccc2c(c1)sc1ccccc12", "outcome": "inactive"},
      {"molecule": "COP(=O)(O)OC", "outcome": "inactive"},
      {"molecule": "Nc1ccc(Cl)cc1", "outcome": "inactive"},
      {"molecule": "O=NN1CCCC1", "outcome": "inactive"},
      {"molecule": "FC(F)(F)c1ccc(Cl)cc1", "outcome": "inactive"},
      {"molecule": "OCC1CO1", "note": "(configuration not stated)", "outcome": "inactive"},
      {"molecule": "Nc1ccc(Sc2ccc(N)cc2)cc1", "outcome": "inactive"},
      {"molecule": "Cc1ccc(O)cc1C", "outcome": "inactive"},
      {"molecule": "O=C(O)C(Cl)Cl", "outcome": "inactive"},
      {"molecule": "CCCCOCC1CO1", "note": "(configuration not stated)", "outcome": "inactive"},
      {"molecule": "Cc1ccc([N+](=O)[O-])cc1C", "outcome": "inactive"},
      {"molecule": "CCOP(=S)(S)OCC", "outcome": "inactive"},
      {"molecule": "CCCCc1ccccc1", "outcome": "inactive"},
      {"molecule": "CCOC(=O)c1ccccc1C(=O)OCC", "outcome": "inactive"},
      {"molecule": "CN(C)C(=O)Cl", "outcome": "inactive"},
      {"molecule": "O=C(O)CF", "outcome": "inactive"},
      {"molecule": "CCCN(CCC)c1c([N+](=O)[O-])cc(C(C)C)cc1[N+](=O)[O-]", "outcome": "inactive"},
      {"molecule": "CCOP(=S)(NC(C)C)Oc1ccccc1C(=O)OC(C)C", "note": "(configuration not stated)", "outcome": "inactive"},
      {"molecule": "Cc1c([N+](=O)[O-])cc2c(c1[N+](=O)[O-])C(C)(C)CC2(C)C", "outcome": "inactive"},
      {"molecule": "CCCCC(CC)COC(=O)c1c(Br)c(Br)c(Br)c(Br)c1C(=O)OCC(CC)CCCC", "note": "(configuration not stated)", "outcome": "inactive"},
      {"molecule": "CC(Cc1ccc(OCC(=O)O)cc1)NCC(O)c1csc(C(F)(F)F)n1", "note": "(configuration not stated)", "outcome": "inactive"},
      {"molecule": "CCOP(=S)(OCC)SCSc1ccc(Cl)cc1", "outcome": "inactive"},
      {"molecule": "O=P(Oc1ccccc1)(Oc1ccccc1)Oc1ccccc1", "outcome": "inactive"},
      {"molecule": "CCCCN(CCCC)N=O", "outcome": "inactive"},
      {"molecule": "C/C(=N\\NC(=O)Nc1cc(F)cc(F)c1)c1ncccc1C(=O)O", "outcome": "inactive"},
      {"molecule": "Cc1ccc2c(c1N)C(=O)c1ccccc1C2=O", "outcome": "inactive"},
      {"molecule": "O=[N+]([O-])c1ccccc1", "outcome": "inactive"},
      {"molecule": "N#Cc1ccc(O)cc1", "outcome": "inactive"},
      {"molecule": "Clc1ccc(Oc2ccccc2)cc1", "outcome": "inactive"},
      {"molecule": "Nc1cc2c3c(c1)C(c1ccccc1)=N[C@@H](NC(=O)c1cccnc1)C(=O)N3CC2", "outcome": "inactive"},
      {"molecule": "CCCCN(CCCC)SN(C)C(=O)Oc1cccc2c1OC(C)(C)C2", "outcome": "inactive"},
      {"molecule": "O=S(=O)(c1ccc(O)cc1)c1ccc(O)cc1", "outcome": "inactive"}
    ]},
    {"assay": "CCTE_Harrill_HTTr_Apoptosis_MCF7: CCTE's 6-hour Apoptosis Assessment for the High-Throughput Transcriptomics (HTTr) Platform, in MCF-7 cells cultured in DMEM + 10% fetal bovine serum, Harrill Lab (AID 2284011)", "in_short": "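MCF-7 cells in DMEM + 10% FBS exposed 6 h to chemicals over an eight-point dilution series. Caspase-3/7 activation imaged by high-content CellEvent Green staining; fitted bidirectionally versus DMSO.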", "values": [
      {"molecule": "CSC(C)(C)C=NO", "outcome": "inactive"},
      {"molecule": "CC(C)(C)OOC(C)(C)C", "outcome": "inactive"},
      {"molecule": "O=P1(N(CCCl)CCCl)NCCCO1", "note": "(configuration not stated)", "outcome": "inactive"},
      {"molecule": "c1nc[nH]n1", "outcome": "inactive"},
      {"molecule": "c1ccc2c(c1)sc1ccccc12", "outcome": "inactive"},
      {"molecule": "COP(=O)(O)OC", "outcome": "inactive"},
      {"molecule": "Nc1ccc(Cl)cc1", "outcome": "inactive"},
      {"molecule": "O=NN1CCCC1", "outcome": "inactive"},
      {"molecule": "FC(F)(F)c1ccc(Cl)cc1", "outcome": "inactive"},
      {"molecule": "OCC1CO1", "note": "(configuration not stated)", "outcome": "inactive"},
      {"molecule": "Nc1ccc(Sc2ccc(N)cc2)cc1", "outcome": "inactive"},
      {"molecule": "Cc1ccc(O)cc1C", "outcome": "inactive"},
      {"molecule": "O=C(O)C(Cl)Cl", "outcome": "inactive"},
      {"molecule": "CCCCOCC1CO1", "note": "(configuration not stated)", "outcome": "inactive"},
      {"molecule": "Cc1ccc([N+](=O)[O-])cc1C", "outcome": "inactive"},
      {"molecule": "CCOP(=S)(S)OCC", "outcome": "inactive"},
      {"molecule": "CCCCc1ccccc1", "outcome": "inactive"},
      {"molecule": "CCOC(=O)c1ccccc1C(=O)OCC", "outcome": "inactive"},
      {"molecule": "CN(C)C(=O)Cl", "outcome": "inactive"},
      {"molecule": "O=C(O)CF", "outcome": "inactive"},
      {"molecule": "CCCN(CCC)c1c([N+](=O)[O-])cc(C(C)C)cc1[N+](=O)[O-]", "outcome": "inactive"},
      {"molecule": "CCOP(=S)(NC(C)C)Oc1ccccc1C(=O)OC(C)C", "note": "(configuration not stated)", "outcome": "inactive"},
      {"molecule": "Cc1c([N+](=O)[O-])cc2c(c1[N+](=O)[O-])C(C)(C)CC2(C)C", "outcome": "inactive"},
      {"molecule": "CCCCC(CC)COC(=O)c1c(Br)c(Br)c(Br)c(Br)c1C(=O)OCC(CC)CCCC", "note": "(configuration not stated)", "outcome": "inactive"},
      {"molecule": "CC(Cc1ccc(OCC(=O)O)cc1)NCC(O)c1csc(C(F)(F)F)n1", "note": "(configuration not stated)", "outcome": "inactive"},
      {"molecule": "CCOP(=S)(OCC)SCSc1ccc(Cl)cc1", "outcome": "inactive"},
      {"molecule": "O=P(Oc1ccccc1)(Oc1ccccc1)Oc1ccccc1", "outcome": "inactive"},
      {"molecule": "CCCCN(CCCC)N=O", "outcome": "inactive"},
      {"molecule": "C/C(=N\\NC(=O)Nc1cc(F)cc(F)c1)c1ncccc1C(=O)O", "outcome": "inactive"},
      {"molecule": "Cc1ccc2c(c1N)C(=O)c1ccccc1C2=O", "outcome": "inactive"},
      {"molecule": "O=[N+]([O-])c1ccccc1", "outcome": "inactive"},
      {"molecule": "N#Cc1ccc(O)cc1", "outcome": "inactive"},
      {"molecule": "Clc1ccc(Oc2ccccc2)cc1", "outcome": "inactive"},
      {"molecule": "Nc1cc2c3c(c1)C(c1ccccc1)=N[C@@H](NC(=O)c1cccnc1)C(=O)N3CC2", "outcome": "inactive"},
      {"molecule": "CCCCN(CCCC)SN(C)C(=O)Oc1cccc2c1OC(C)(C)C2", "outcome": "inactive"},
      {"molecule": "O=S(=O)(c1ccc(O)cc1)c1ccc(O)cc1", "outcome": "inactive"}
    ]}
  ]
}
